Screening results: PubChem, several laboratories
This is a sample that favours compounds with a hit; in the whole collection about 1.2% have one here.
HIF activator: HIF pathway transcriptional activation; 300,000 compounds, 0.32% hits; activation, % at 7.5 µM (by protocol); U2OS HRE-luciferase reporter, luminescence; normalized: DMSO 0%, desferrioxamine 100%; AID 1910;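 active = mean activation of at least 10% of the iron chelator positive control signal, with at least half of replicates also reaching 10%; inconclusive = mean and replicate majority disagree about reaching 10%; inactive = mean and most replicates under 10%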
LANA-H2A inh: blocks KSHV LANA binding to histone H2A/H2B | inhibition, % (no concentration beside the values) | 320,000 compounds, 0.6% hits | Q9QR71 | cell-free LANA-H2A/H2B peptide, fluorescence polarization; in the data active = inhibition mostly above about 10%, no sharp cut-off; inactive = mostly below about 6.7%
Target sequence (Q9QR71 whole entry, looked up): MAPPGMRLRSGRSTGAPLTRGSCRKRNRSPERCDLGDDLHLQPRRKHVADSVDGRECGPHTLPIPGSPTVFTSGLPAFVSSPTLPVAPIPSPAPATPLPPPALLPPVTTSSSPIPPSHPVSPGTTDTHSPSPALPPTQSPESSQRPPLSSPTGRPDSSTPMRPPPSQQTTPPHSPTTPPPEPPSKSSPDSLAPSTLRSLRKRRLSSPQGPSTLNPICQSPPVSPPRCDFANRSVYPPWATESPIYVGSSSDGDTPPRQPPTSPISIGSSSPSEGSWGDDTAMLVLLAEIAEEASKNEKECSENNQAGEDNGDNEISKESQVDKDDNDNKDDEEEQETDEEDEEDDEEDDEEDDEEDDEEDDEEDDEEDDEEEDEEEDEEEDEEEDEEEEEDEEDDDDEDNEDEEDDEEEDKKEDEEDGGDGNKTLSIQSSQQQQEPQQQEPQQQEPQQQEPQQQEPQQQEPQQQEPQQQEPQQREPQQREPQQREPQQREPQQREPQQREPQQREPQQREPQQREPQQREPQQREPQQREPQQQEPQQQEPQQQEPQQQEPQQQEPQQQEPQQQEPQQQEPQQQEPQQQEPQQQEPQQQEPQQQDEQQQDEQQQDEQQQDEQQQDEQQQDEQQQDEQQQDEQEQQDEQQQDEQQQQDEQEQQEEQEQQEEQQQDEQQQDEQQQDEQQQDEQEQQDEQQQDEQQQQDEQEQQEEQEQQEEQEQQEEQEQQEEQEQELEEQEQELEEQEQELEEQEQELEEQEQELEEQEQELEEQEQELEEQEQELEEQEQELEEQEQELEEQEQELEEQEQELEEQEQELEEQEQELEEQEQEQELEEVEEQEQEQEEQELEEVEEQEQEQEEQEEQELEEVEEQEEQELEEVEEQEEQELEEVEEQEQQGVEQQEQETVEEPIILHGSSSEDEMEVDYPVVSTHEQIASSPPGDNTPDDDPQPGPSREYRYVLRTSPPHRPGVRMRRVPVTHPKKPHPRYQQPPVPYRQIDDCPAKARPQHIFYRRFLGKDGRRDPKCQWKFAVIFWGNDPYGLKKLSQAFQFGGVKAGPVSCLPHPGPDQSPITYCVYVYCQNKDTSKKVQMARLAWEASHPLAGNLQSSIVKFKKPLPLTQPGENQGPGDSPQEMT
CR mimetic SO: caloric restriction mimetics inhibiting age-related superoxide in yeast; S. cerevisiae aged cells, superoxide DHE fluorescence; hits give low values; superoxide response (% of plate mean), % at 10 µM; 330,000 compounds, 0.18% hits; AID 2690;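 active = superoxide response under a set limit, about three screen SD below normal, cut at about 65% in these data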;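 also: yeast aged for seven days with compound at 30 °C before DHE staining; 100% = average MFI of all compound-treated wells on the plate with controls excluded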
HDAC3 inhib: blocks human histone deacetylase 3 | 320,000 compounds, 0.15% hits | inhibition, % at 8.3 µM | AID 2718 | recombinant HDAC3, fluorogenic peptide/trypsin coupled, fluorescence; in the data active = inhibition above about 26%, passing the limit was not always enough; inconclusive = no clear call, values can overlap the other calls
Superoxide pick: yeast aging superoxide inhibition, cherry pick confirmation; shares compounds with CR mimetic SO; S. cerevisiae aging, superoxide DHE fluorescence; hits give low values; superoxide response (% of plate), % at 10 µM; 850 compounds, 1% hits;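 active = superoxide signal below 65% of the plate average of sample wells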;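 also: cells aged with compound for 7 days at 30 degrees C before staining; 100% equals mean DHE fluorescence of all compound wells on the plate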
DHE counter: counter-screen for compounds affecting DHE oxidation and fluorescence in yeast; fluorescence response, % at 10 µM; S. cerevisiae BY4741, flow cytometry; hits give low values; shares compounds with CR mimetic SO; 850 tested, under 10 active;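 active = fluorescence response below 15%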;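 also: percent of the mean fluorescence averaged over all compound wells on the plate; lower means stronger quenching of DHE signal or ROS scavenging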
* = called active by the depositor; i = inactive; ? = inconclusive; nt = no result given.

SMILES	HIF activator	LANA-H2A inh	CR mimetic SO	HDAC3 inhib	Superoxide pick	DHE counter
COc1ccc(NC(C)=O)cc1NC(=O)CSc1nnc(-c2ccc(F)cc2)n1N	0	0	93	-9	111	106
CCn1c2ccc(CC(=O)O)cc2c2cc(CC(=O)O)ccc21	-1	7	105	-1	101	103
COc1ccc(C)cc1S(=O)(=O)N1CCC(C(=O)NCCC2=CCCCC2)CC1	0	2	99	-3	nt	nt
O=S(=O)(c1ccc(Cl)s1)N1CCC(Cc2ccccc2)CC1	0	2	62*	7	106	103
C=C(C)CNC(=S)NNC(=O)CCn1c2ccc(Cl)cc2c2cc(Cl)ccc21	0	-4	106	11	108	90
COc1cccc(Cn2nnc(C(=O)NCc3ccc4c(c3)OCO4)c2N)c1	0	2	64*	?	102	96
COc1ccc(C2c3c(oc4ccccc4c3=O)C(=O)N2CC2CCCO2)cc1 (stereo unspecified)	0	1	122	1	nt	nt
CC12CC3CC(C)(C1)CC(C(=O)NCc1cccnc1)(C3)C2	0	-1	97	1	nt	nt
Oc1c(C(Nc2ccccn2)c2cccnc2)cc(Cl)c2cccnc12 (stereo unspecified)	0	-4	97	5	nt	nt
COc1ccc2c(c1OC)C(=O)N(c1ccc(C)c(C)c1)C2=O	1	-3	100	-3	nt	nt
Clc1ccc(/C=C/c2nc3ccccc3[nH]2)cc1	-3	-2	87	-62	nt	nt
NC(=O)NC(CC(=O)NCCCc1ccccc1)c1ccccc1Cl (stereo unspecified)	0	4	99	2	nt	nt
CC1(C)CSC(=S)N1S(=O)(=O)c1ccccc1	0	2	58*	-4	102	93
Cc1cc2nc(-c3ccc(SCc4ccccn4)nc3)[nH]c2cc1C	2	1	104	-7	nt	nt
CC(C)(C)n1nc(-c2ccc(F)cc2)c2c(N)ncnc21	0	1	32*	-4	72	93
COc1cc2c(cc1OC)CN(C(=O)/C=C/c1cc(OC)c(OC)c(OC)c1)CC2	-21	-3	63*	-5	97	98
CCC(C)(C)c1ccc(OCCCC[n+]2cccc(C)c2)c(C(C)(C)CC)c1	0	nt	nt	nt	121	107
COC(=O)/C=C/c1cc(F)ccc1S(=O)(=O)NC(C)(C)C	0	2	106	-11	nt	nt
CC1CCN(C(=O)c2ccc3c(c2)OCO3)CC1	0	0	103	-4	nt	nt
Cc1ccnc(NC(=O)COc2ccc3c(c2)CCC3)c1	-3	-6	104	-7	nt	nt
C[n+]1ccc(C(=O)Nc2ccccc2Cl)cc1	0	4	103	0	nt	nt
O=C(N[C@H](C(=O)O)c1ccccc1)C1CCC(Cn2cnc3ccccc3c2=O)CC1 (stereo partly specified)	0	5	109	0	nt	nt
C=CCC[C@H](Cc1ccc(F)cc1)C(=O)OC[C@@H](Cc1c[nH]c2ccccc12)NC(=O)[C@@H](CC=C)CC(=O)N[C@@H](CO)Cc1ccccc1	nt	-5	116	10	nt	nt
COc1ccccc1-c1nnc(NC(=O)c2ccc(S(=O)(=O)N(C)CC3CCCO3)cc2)o1 (stereo unspecified)	0	-4	94	5	94	96
Cc1cc(-c2csc(N)n2)c(C)n1CCc1ccccc1	1	8	107	-11	nt	nt
SMILES	HIF activator	LANA-H2A inh	CR mimetic SO	HDAC3 inhib	Superoxide pick	DHE counter
NC(=S)N/N=C/c1cn(CCC(=O)O)nc1-c1cccc(Br)c1	0	1	110	nt	nt	nt
COc1ccc(Cl)cc1C(=O)NCc1cnn(C)c1C	0	5	65*	-3	107	100
CC(C)=NNC(=O)c1c(O)c2ccccc2[nH]c1=O	1	5	62*	4	83	94
CCN(CC)S(=O)(=O)c1ccc(N2CCCC2)c(NC(=O)Cc2cc(OC)c(OC)c(OC)c2)c1	0	4	102	6	108	102
COc1cc(CNCCc2ccccc2)ccc1OCC(=O)NC(C)(C)C	-1	-4	92	1	nt	nt
N#Cc1ccc(NC(=O)COC(=O)CCNS(=O)(=O)c2ccccc2)cc1	-1	-4	85	-4	nt	nt
O=C(O)C1Nc2c(C(=O)N3CCOCC3)cccc2C2C=CCC12 (stereo unspecified)	0	0	102	-3	nt	nt
CN(C)CCNc1ncnc2c1cnn2-c1ccc(Cl)cc1	2	-2	108	-4	101	99
Cc1cccc(N=C2NC(=O)C(CO)(CO)S2)c1	-1	2	94	1	nt	nt
CC(C)NC(=O)c1ccc(NC(=O)CC2SC(N3CCCCC3)=NC2=O)cc1 (stereo unspecified)	nt	-4	82	-2	nt	nt
N#Cc1ccccc1S(=O)(=O)N1CCN(C(=O)C2CCC2)CC1	0	6	83	-4	nt	nt
CN(CC1CCCO1)S(=O)(=O)c1ccc(C(=O)Nc2nnc(-c3ccccc3)o2)cc1 (stereo unspecified)	0	-2	93	4	105	123
CC(C)Nc1ncnc2c1cnn2-c1ccccc1	0	0	103	-7	108	89
COc1ccc(-c2c(C#N)c(N)nc3sc(C(=O)c4ccccc4)c(N)c23)cc1	0	5	88	-3	nt	nt
O=C(Nc1ccc(NC(=O)c2cccnc2Cl)cc1)c1cccc(Cl)c1	5	1	106	-3	nt	nt
OCCN(CCO)c1ccc(C(c2ccc(Cl)cc2)c2ccc(N(CCO)CCO)cc2Cl)c(Cl)c1	-1	0	62*	3	95	97
CCOC(=O)N1CCN(Cc2nc(-c3cccc(C)c3)no2)CC1	0	-7	64*	-2	110	109
CN(Cc1ccccc1)S(=O)(=O)c1ccc(Cl)c(C(=O)NCCc2ccccn2)c1	0	0	92	-3	nt	nt
C=C(C)CNC(=S)NNC(=O)CCn1c2ccccc2c2ccccc21	0	-1	104	2	104	91
OCCCNc1ncnc2c1cnn2-c1ccc(Cl)cc1	-15	2	92	-6	92	90
O=C(NC(Cc1ccccc1)C(=O)O)/C(=C/c1ccccc1)NC(=O)c1ccccc1 (stereo unspecified)	0	-7	65*	-1	107	99
COc1ccc(CC(=O)OCC(=O)Nc2cc(Cl)ccc2C)cc1	nt	-4	63*	-3	98	92
Cc1cc(C)cc(NC(=O)N2CCNC(=O)C2CC(=O)Nc2cc(Cl)ccc2Cl)c1 (stereo unspecified)	0	-8	64*	-6	99	109
Cc1ccccc1OCC(=O)Nc1nnc(-c2ccncc2)s1	0	-1	95	-1	nt	nt
CCOc1cc(C)c(S(=O)(=O)N2CCCC2)cc1C	-1	2	65*	2	89	106
O=C(Nc1ccc2nc3ccccc3nc2c1)c1ccccc1	1	4	47*	2	59*	94
CC(C)(C)n1nc(-c2ccc(Cl)cc2)c2c(N)ncnc21	0	5	50*	5	56*	92
O=C(c1ccsc1)N1CCCC(N2CCN(c3cccc(Cl)c3)CC2)C1 (stereo unspecified)	0	-1	81	-2	nt	nt
